# Ins promoter up – insulin promoter activators in MIN6 cells, imaging, high-content screening, mouse beta cells | MIN6 insulin promoter-GFP reporter; active compounds read high | z-score at 5 µM | 190,000 compounds, 0.3% hits | AID 1625, 2009;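 active means z-score above 3 at 5 µM with at least 500 cells counted in the well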
# KCC2 mod – KCC2 cotransporter modulators, thallium flux, primary screen, cell-based, HEK293 KCC2, FluoZin-2 fluorescence, MLSMR. B-score of Tl+ flux slope (higher = more flux/activation; lower = inhibition) at 10 µM. AID 1456, 2008. KCC2 cells, thallium flux FluoZin-2 fluorescence. 190,000 compounds, 2.2% hits;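 active means thallium flux slope and its plate-corrected score both differing from the plate sample mean at a set confidence after two filtering rounds, in either direction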;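 further: slope of fluorescence scaled to starting intensity during 10 to 20 s after thallium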
# INS promoter inh – inhibitors of insulin promoter-driven GFP, primary screen, imaging, TRM-6 cells (human fetal islet line), eGFP reporter, cell count | reporter expression induced with tamoxifen | 130,000 compounds, 0.9% hits | inhibition, % at 2 µM;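 active means inhibition above the mean plus 3 SD, with well images judged a real hit on visual review, cut at about 60% in these data, passing the limit was not always enough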
# L major viab – Leishmania major promastigote growth inhibition, primary screen. 200,000 compounds, 9% hits. inhibition, % at 10 µM. AID 1063, 2008. Leishmania major promastigotes, resazurin fluorescence viability; in the data active means inhibition above about 50%;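 further: promastigotes grown with compound for 44 hours at 28 °C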
# ROMK primary – ROMK potassium channel modulators, primary screen, cell-based, thallium flux, MLSMR library; ATP-sensitive inward rectifier potassium channel 1 (Homo sapiens), P48048; Tet-inducible ROMK, thallium flux fluorescence; actives lie on both sides; B-score at 10 µM; 130,000 compounds, 2% hits; AID 1918, 2009;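 active means signal ratio slope over the read window, or its plate-corrected B-score, at least 3 SD from the plate mean, either direction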;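 further: B-score of the F/F0 ratio slope over 7 to 12 s after thallium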
# Target sequence (P48048 whole entry, looked up): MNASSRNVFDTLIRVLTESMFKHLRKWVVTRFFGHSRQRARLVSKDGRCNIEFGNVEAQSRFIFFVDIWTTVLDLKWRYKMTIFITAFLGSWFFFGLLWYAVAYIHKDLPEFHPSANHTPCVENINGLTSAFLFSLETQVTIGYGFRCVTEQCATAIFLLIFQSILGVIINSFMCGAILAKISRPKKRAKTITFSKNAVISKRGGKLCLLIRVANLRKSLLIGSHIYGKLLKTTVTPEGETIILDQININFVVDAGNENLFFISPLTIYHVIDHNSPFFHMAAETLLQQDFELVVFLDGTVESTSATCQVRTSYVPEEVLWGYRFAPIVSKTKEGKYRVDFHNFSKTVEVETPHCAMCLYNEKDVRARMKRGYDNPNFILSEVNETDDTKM
# WT yeast gro inh – growth inhibition of WT strain, primary screen, mitochondrial fusion inhibitor project, WT and mutant strains, chemical genetic | mitochondrial fusion phenotypic screen | inhibition, % at 10 µM | 190,000 compounds, 2.1% hits | AID 1362, 2008; in the data active means inhibition above about 58%; tested in S. cerevisiae
# * marks the source's active call; other numbers are inactive results; i = inactive; ? = inconclusive; / = no result shown. Shown are actives, neighbours in structure and some others; about 12% of the full set was active somewhere.
SMILES,Ins promoter up,KCC2 mod,INS promoter inh,L major viab,ROMK primary,WT yeast gro inh
CCN(CC)C(=O)Cn1ccc(NC(C)=O)nc1=O,0.18,/,/,/,/,/
CC(C)=CCC/C(C)=C/C=N/NC(=O)c1cccc([N+](=O)[O-])c1,-0.33,2.7,2,-2,/,-1
COc1c(Cl)cc(Cl)cc1/C=C/C(=O)c1ccc(NC(=O)c2cccs2)cc1,-3.5,-0.68,66,100*,/,24
COc1ccc(CN(C)CC(=O)Nc2cc3oc4ccccc4c3cc2OC)c(OC)c1,-1.2,0.44,0,97*,/,40
CCOC(=O)CSCC(=O)Nc1cc(C)ccc1C,0.06,0.056,3,-4,0.83,6
Cc1ccc2oc(C(F)(F)C(F)F)cc(=O)c2c1,-0.18,-0.014,/,/,/,/
Cc1cccc(OCC(=O)Nc2nnn(C)n2)c1C,/,-0.88,17,2,/,-13
CCCN1C(=O)c2cc(C(=O)Nc3ccccc3CC)ccc2C1O (stereo not given),-0.7,0.95,/,-2,/,-1
Cc1ccc(S(=O)(=O)c2ccc(Cl)cc2)cc1S(=O)(=O)N1CCN(C)CC1,0.2,/,3,99*,-0.16,3
O=C(NC(=S)Nc1ccccc1)c1cc(-c2ccccc2)nc2ccccc12,0.46,18*,/,33,/,37
COc1cccc2c1OC1(C)CC2/C(=C(\C)O)C(=O)N1 (stereo not given),0.46,-0.64,91*,-2,/,16
Cc1cc(C)c(N2CCN(S(=O)(=O)N3CCCCCC3)CC2)c(C)c1,-1.8,0.5,4,5,/,61*
COc1cc(C2C(C#N)=C(N)Oc3c2oc(CO)cc3=O)ccc1OC(C)C (stereo not given),-1.4,/,/,1,/,0
O=C(Nc1nnc(-c2ccc3c(c2)CCCC3)o1)c1ccccc1Cl,-0.21,50*,/,12,/,74
Cc1cc(C)c(NC(=O)C2c3ccccc3Oc3ccccc32)c(C)c1,0.88,0.0064,-23,-5,/,19
N#Cc1ccc(CSc2nnc(NC(=O)c3ccc4ncsc4c3)s2)cc1,4.4*,/,/,0,-1.2,7
O=C(c1ccccc1)C(C(=O)N1CCc2ccccc2C1)n1ccccc1=O (stereo not given),-0.24,-0.56,-43,73*,-0.1,-26
Cc1ccn2c(-c3n[nH]c(=S)n3C)c(C)nc2c1,0.13,-0.048,/,-6,0.16,-23
CCOC(=O)c1cc(C(=O)OCC)cc(-n2c(C)cc(C(=O)CN3CCOCC3)c2C)c1,-0.88,-0.15,27,93*,/,-1
COc1ccc(/C=C(\NC(=O)c2ccccc2)C(=O)OCC2CCCN3CCCCC23)cc1OC (stereo not given),0.17,-0.42,-56,73*,-0.87,-7
Clc1ccc(CNc2ccc3nnc(-c4ccccc4)n3n2)cc1,-2.3,0.083,-22,-3,0.99,7
Cc1ccccc1OCCCCc1c(C)n[nH]c1C,?,/,-100,14,/,76*
O=C(NNC(=O)c1cc(-c2ccc(Cl)cc2Cl)nc2ccccc12)Nc1ccccc1,-0.05,0.18,/,70*,0.13,-13
Cc1ccccc1Cn1nc(C)c(NC(=O)C2c3ccccc3Oc3ccccc32)c1C,0.1,0.3,-4,84*,/,4
COc1ccc(C2/C=C\CN(C(=O)C3CCCC3)[C@H](Cc3ccccc3)C(=O)N2Cc2ccc(F)cc2)cc1 (stereo not given in full),/,-0.55,/,/,/,/
SMILES,Ins promoter up,KCC2 mod,INS promoter inh,L major viab,ROMK primary,WT yeast gro inh
COc1ccc(C(=O)/C=C/c2ccccc2)c(O)c1,0.6,1.1,/,75*,0.37,21
CN1CCN(c2ccccc2NC(=O)c2c(F)cccc2F)CC1,-1,-0.32,39,-3,-0.041,-7
CCOC(=O)Cc1nnc(NC(=O)COc2ccc(F)cc2)s1,0.15,0.055,-40,5,/,-3
CC(C)C(=O)Nc1cc(=O)[nH]c2ncnn12,-0.48,/,50,0,0.03,-13
Cc1cc(C(=O)CN2C(=O)NC(c3ccccc3)(c3ccccc3)C2=O)c(C)n1Cc1ccco1,/,0.18,/,52*,/,4
O=C(Nc1ccccc1)c1ccc(OC(=O)c2cc3ccccc3o2)cc1,/,0.86,18,-1,0.77,-6
COc1ccc(C(=O)COc2cccc(NC(=O)c3ccco3)c2)cc1,/,-1.7,-294,59*,0.14,9
COc1ccc2cc(C(=O)COC(=O)COc3ccc4c(C)cc(=O)oc4c3)ccc2c1,/,0.63,/,-4,/,11
Cc1ccc(OCCNC(=O)c2cc(C(=O)NCCOc3ccc(C)cc3)cc([N+](=O)[O-])c2)cc1,-0.06,1.5,-17,99*,-1.1,22
CCOc1ccccc1Nc1ccnc2cc(Cl)ccc12,-0.11,-1.2,/,53*,0.8,15
O=C(c1ccco1)N1CCCN(Cc2nc(-c3ccc4c(c3)OCO4)no2)CC1,0.35,1.4,/,-2,0.15,4
Clc1ccc(C2=Nn3c(nnc3-c3cccs3)SC2)cc1,/,-0.082,-58,-6,1.1,-20
CC(=O)NC(=O)COC(=O)/C=C/c1c(C)nn(Cc2c(Cl)cccc2Cl)c1Cl,2,/,21,-10,-0.014,-3
O=C(Nc1ccc(N2CCCCC2)c(Cl)c1)c1ccc2c(c1)OCCO2,-1.2,/,-14,15,1.1,69*
Cn1c(C(=O)c2ccccc2[N+](=O)[O-])nc2ccccc21,1.1,1.2,80*,9,0.89,-12
O=C(Nc1ccc(S(=O)(=O)Nc2nccs2)cc1)c1ccc(N2C(=O)c3ccccc3C2=O)cc1,0.42,1.2,/,101*,-1.6,0
Fc1ccccc1OCCCCCN1CCCC1,-0.15,-0.59,/,72*,/,13
Clc1ccc(-c2nc(NCCN3CCOCC3)c3ccccc3n2)cc1,-1,0.51,/,62*,/,27
COc1ccc(OC)c(NC(=O)c2nnn(CCc3ccccc3)c2N)c1,-1.2,/,/,-1,/,7
Cc1ccc(NCc2ccc(O)c3ncccc23)cc1C,0.09,1.9,79*,9,/,-14
Cc1cc(C)c(-c2c(O)c3cnn(-c4ccccc4)c3[nH]c2=O)c(C)c1,0.47,0.52,67*,-7,-0.088,-12
COc1ccc(N(CCC#N)C(=O)/C(C#N)=C/c2cccs2)cc1,-0.14,0.022,13,1,-1.3,-6
Cc1ccc(C2SCCN2C(=O)c2ccc([N+](=O)[O-])cc2)cc1 (stereo not given),0.07,0.18,-39,50*,-0.39,25
CCC1=NNc2cccc3c(OC)ccc1c23,1.1,/,-3,100*,-0.37,26
CC1=C(NCCc2ccccc2)CCC1=O,-0.97,0.47,/,64*,0.25,10

# Screens as filed in PubChem.
